The record followed here is PubChem BioAssay (EPA / NIEHS).

The AC50 is the midpoint of the concentration-response curve, whichever way the signal moves.

Active and inactive are the calls of the source. Rule for the calls: active = hit-call score of the fitted dose curve at least 0.9, where 1 is the maximum; inactive = score below 0.9.

A short description of assay [1]: ATG_E_Box_CIS: Attagene CIS-FACTORIAL HepG2 Assay for human Enhancer Box (E-box) (AID 2282936). Particulars: HepG2 E-box cis-reporter transcription, actives raise or lower the signal. Summed up:
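Endogenous transcription factor activity was sensed in human HepG2 liver cells through transfected cis-promoter reporter units. After 24 h of dosing, total RNA was reverse-transcribed and reporter cDNA resolved by capillary electrophoresis.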

Assay [2] can be described thus: ATG_M_61_CIS: Attagene CIS-FACTORIAL HepG2 Assay for M61 Transcription Factor (Internal Marker) (AID 2282937). The conditions noted are these: HepG2 Attagene CIS-FACTORIAL M61 internal marker reporter; actives raise or lower the signal. Summed up:
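Background-control endpoint: HepG2 cells with cis-regulated reporter constructs, 24 h exposure, reporter mRNA detected via fluorescent primer extension and capillary electrophoresis; values from bidirectional fitting with DMSO baseline.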

The nature of assay [3]: ATG_EGR_CIS: Attagene CIS-FACTORIAL HepG2 Assay for human Early Growth Response 1 (EGR1) (AID 2282938). The conditions noted are these: HepG2 Attagene CIS-FACTORIAL EGR reporter mRNA; actives raise or lower the signal. Summed up:
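Endpoint derived by bidirectional fitting versus DMSO vehicle. Method: cis-promoter reporter units transfected into HepG2, 24 h dosing, RNA isolation, RT-PCR with 6-FAM primer extension and HpaI digestion, then capillary electrophoresis fluorescence detection.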

The nature of assay [4]: ATG_M_19_CIS: Attagene CIS-FACTORIAL HepG2 Assay for M19 Transcription Factor (Internal Marker) (AID 2282939). Particulars: HepG2 Attagene CIS-FACTORIAL M19 internal marker reporter; actives raise or lower the signal. Summed up:
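Internal marker readout, fitted in both directions against DMSO, from HepG2 cells carrying transfected cis-element reporter constructs; RT-PCR and capillary electrophoresis of reporter mRNA after 24 h exposure.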

Assay [5] can be described thus: ATG_Ets_CIS: Attagene CIS-FACTORIAL HepG2 Assay for human Erythroblast Transformation Specific (ETS) (AID 2282941). The conditions noted are these: HepG2 ETS cis-reporter transcription; AC50: actives raise or lower the signal unless noted; outcome: actives raise or lower the signal unless noted. Summed up:
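RT-PCR/capillary electrophoresis fluorescence read-out of reporter mRNA; HepG2 transient multi-reporter transfection; 24 h compound exposure; gain or loss of signal fitted bidirectionally relative to DMSO.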

In assay [6] the target is Hepatocyte nuclear factor 3-beta (Homo sapiens) (UniProt Q9Y261). As to the kind of experiment: ATG_FoxA2_CIS: Attagene CIS-FACTORIAL HepG2 Assay for human Forkhead box A2 (FOXA2) (AID 2282942). Particulars: HepG2 cis-reporter transcription factor activity, 24 h; actives raise or lower the signal. Summed up:
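Measured: reporter mRNA induction or loss in HepG2 transiently carrying multiple cis-regulated reporter units, 24 h after dosing. Quantified by RT-PCR plus capillary electrophoresis, normalised to DMSO.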

The nature of assay [7]: ATG_FoxO_CIS: Attagene CIS-FACTORIAL HepG2 Assay for human Forkhead box O (FoxO) (AID 2282943). Particulars: HepG2 Attagene cis-reporter, FoxO element, mRNA; actives raise or lower the signal. A digest of the protocol:
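Values reflect reporter mRNA induction or loss in HepG2 cells 24 h post-dosing, fitted bidirectionally with DMSO as negative control and baseline. Detection used RT-PCR and fluorescence capillary electrophoresis.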

A short description of assay [8]: ATG_GATA_CIS: Attagene CIS-FACTORIAL HepG2 Assay for human GATA Binding Protein (AID 2282944). Particulars: HepG2 GATA cis-element reporter, Attagene multiplex mRNA; actives raise or lower the signal. A digest of the protocol:
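Reporter transcripts from a GATA cis-regulated unit, among multiplexed reporters in transfected HepG2 cells, were measured by RT-PCR with capillary electrophoresis after 24 h dosing. Induction or loss scored relative to DMSO.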

Assay [9] in a line: ATG_GLI_CIS: Attagene CIS-FACTORIAL HepG2 Assay for human Zinc Finger Protein GLI1 (AID 2282945). The conditions noted are these: HepG2, Attagene cis-factorial reporter mRNA, GLI element; actives raise or lower the signal. A digest of the protocol:
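HepG2 cells transiently transfected with cis-promoter multiplexed reporter units report endogenous transcription factor activity. After 24 h chemical exposure, reporter mRNA was quantified by RT-PCR, 6-FAM labelling, HpaI digestion and capillary electrophoresis, with bidirectional fitting against DMSO.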

The target of assay [10] is Bile acid receptor (Homo sapiens) (UniProt Q96RI1). As to the kind of experiment: ATG_IR1_CIS: Attagene CIS-FACTORIAL HepG2 Assay for human Nuclear Receptor Subfamily 1 Group H Member 4 (NR1H4), IR1 submotif (AID 2282946). Particulars: IR1 reporter transcription, actives raise or lower the signal. A digest of the protocol:
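Readout: reporter transcript levels by RT-PCR with fluorescent capillary electrophoresis, from HepG2 cells transiently transfected with multiplexed cis-regulated reporters and dosed 24 h. Gain- or loss-of-signal fitted versus DMSO negative control.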

The nature of assay [11]: ATG_GRE_CIS: Attagene CIS-FACTORIAL HepG2 Assay for human Glucocorticoid Response Elements (GRE) (AID 2282947). Particulars: HepG2 GRE cis-reporter, Attagene multiplex mRNA; AC50: actives raise or lower the signal unless noted; outcome: actives raise or lower the signal unless noted. Summed up: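 Cells (HepG2) bearing transfected cis-promoter reporter transcription units were treated with chemical for 24 hours. Reporter mRNA was measured via RT-PCR with capillary electrophoresis, and activity was fitted in both directions relative to DMSO.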

Assay [12] in a line: ATG_ISRE_CIS: Attagene CIS-FACTORIAL HepG2 Assay for human Interferon Regulatory Factor 1 (IRF1) binding to an Interferon-Stimulated Response Element (ISRE) (AID 2282948). The conditions noted are these: HepG2 ISRE cis-reporter (Attagene), mRNA transcription readout; actives raise or lower the signal. A digest of the protocol:
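Read-out: fluorescent RT-PCR products resolved by capillary electrophoresis, reporting endogenous transcription factor activity via ISRE-driven reporter mRNA in transfected HepG2 cells dosed for 24 h; gain or loss fitted relative to DMSO.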

The nature of assay [13]: ATG_M_32_CIS: Attagene CIS-FACTORIAL HepG2 Assay for M32 Transcription Factor (Internal Marker) (AID 2282949).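 Note: background control marker of the multiplexed CIS panel rather than a real target.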 Particulars: HepG2 Attagene cis-factorial M32 reporter, mRNA; actives raise or lower the signal. A digest of the protocol: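 HepG2 transfectants (cis-regulated reporter transcription units) dosed 24 h. Reporter mRNA by RT-PCR plus CE, analysed as gain or loss relative to DMSO.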

Assay [14] in a line: ATG_M_06_CIS: Attagene CIS-FACTORIAL HepG2 Assay for M06 Transcription Factor (Internal Marker) (AID 2282950). The conditions noted are these: HepG2 Attagene CIS-FACTORIAL M06 internal marker reporter; actives raise or lower the signal. Summed up: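 Serves as a background control readout. Transfected HepG2 exposed to compounds for 24 h, then reporter transcripts quantified by fluorescent RT-PCR and capillary electrophoresis. Both directions fitted against DMSO baseline.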

The target of assay [15] is Hypoxia-inducible factor 1-alpha (Homo sapiens) (UniProt Q16665). Kind of assay: ATG_HIF1a_CIS: Attagene CIS-FACTORIAL HepG2 Assay for human Hypoxia Inducible Factor 1 (HIF1A) (AID 2282951). The conditions noted are these: HepG2 Attagene cis-factorial HIF1a reporter transcription; actives raise or lower the signal. A digest of the protocol: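 Dosed 24 h, transfected HepG2 cells yielded total RNA whose reporter transcripts were RT-PCR-amplified and sized by capillary electrophoresis using fluorescent labelling; DMSO defined baseline, with gain and loss of signal both fitted.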

Assay [16] concerns the target Hepatocyte nuclear factor 6 (Homo sapiens) (UniProt Q9UBC0). Kind of assay: ATG_HNF6_CIS: Attagene CIS-FACTORIAL HepG2 Assay for human Hepatocyte Nuclear Factor 6 (HNF6) (AID 2282952). Particulars: HepG2 Attagene cis-factorial HNF6 reporter transcription; actives raise or lower the signal. A digest of the protocol:
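Using cis-element reporters in HepG2 liver cells, the assay tracks endogenous factor-driven transcription 24 h post-dosing. Signal comes from 6-FAM-labelled, HpaI-digested RT-PCR fragments, with gain or loss scored against DMSO.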

In assay [17] the target is Heat shock factor protein 1 (Homo sapiens) (UniProt Q00613). As to the kind of experiment: ATG_HSE_CIS: Attagene CIS-FACTORIAL HepG2 Assay for human Heat Shock Transcription Factor 1 (HSE) (AID 2282953). The conditions noted are these: HepG2 HSE cis-reporter, Attagene RNA transcription; actives raise or lower the signal. A digest of the protocol:
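Endogenous transcription factor activity in transiently transfected HepG2, read as reporter mRNA by RT-PCR with fluorescent capillary electrophoresis after 24 h. Gain or loss of signal fitted versus DMSO baseline.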

The nature of assay [18]: ATG_MRE_CIS: Attagene CIS-FACTORIAL HepG2 Assay for human Metal Responsive Element (MRE) (AID 2282954). The conditions noted are these: HepG2 MRE cis-reporter transcription, Attagene multiplex; actives raise or lower the signal. A digest of the protocol: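 Cells were transfected with cis-promoter reporter transcription units, then dosed for 24 h. RNA was reverse-transcribed, amplified, fluorescently labelled and resolved by capillary electrophoresis, and activity was fitted in both directions relative to DMSO.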

Assay [19] can be described thus: ATG_PBREM_CIS: Attagene CIS-FACTORIAL HepG2 Assay for human Phenobarbital-responsive Enhancer Module (PBREM) (AID 2282955). Particulars: HepG2 PBREM cis-reporter, Attagene multiplexed transcription; actives raise or lower the signal. A digest of the protocol: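 Transfected liver-derived HepG2 cells exposed 24 h; PBREM reporter transcript quantified via RT-PCR and capillary electrophoresis, with activity in either direction referenced to DMSO.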

Assay [20] in a line: ATG_ERE_CIS: Attagene CIS-FACTORIAL HepG2 Assay for Estrogen Response Element (ERE) (AID 2282940). Particulars: HepG2 ERE cis-reporter, Attagene RNA transcript; actives raise or lower the signal. A digest of the protocol: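 After 24 h compound treatment, RNA from transfected HepG2 cells was reverse-transcribed, reporter cDNA PCR-amplified, FAM-labelled, HpaI-cut and resolved by capillary electrophoresis. ERE-driven cis reporter transcripts reflect endogenous factors; gain or loss scored against DMSO.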

Sequence of Hepatocyte nuclear factor 6 (Homo sapiens) (Q9UBC0 whole entry, looked up, the tested form may be a part): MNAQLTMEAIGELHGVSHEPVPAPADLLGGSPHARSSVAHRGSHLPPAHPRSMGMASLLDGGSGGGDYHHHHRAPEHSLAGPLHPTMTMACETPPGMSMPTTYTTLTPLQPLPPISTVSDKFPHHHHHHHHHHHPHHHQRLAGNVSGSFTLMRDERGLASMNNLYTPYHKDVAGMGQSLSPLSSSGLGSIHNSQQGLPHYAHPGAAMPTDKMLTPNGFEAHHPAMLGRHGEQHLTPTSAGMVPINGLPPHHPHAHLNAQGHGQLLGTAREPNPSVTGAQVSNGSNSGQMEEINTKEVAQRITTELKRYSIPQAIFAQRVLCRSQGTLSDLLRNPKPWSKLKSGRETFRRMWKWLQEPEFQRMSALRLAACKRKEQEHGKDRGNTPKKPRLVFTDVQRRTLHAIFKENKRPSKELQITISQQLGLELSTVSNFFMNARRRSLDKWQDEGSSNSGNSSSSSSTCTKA
Sequence of Hepatocyte nuclear factor 3-beta (Homo sapiens) (Q9Y261 whole entry, looked up): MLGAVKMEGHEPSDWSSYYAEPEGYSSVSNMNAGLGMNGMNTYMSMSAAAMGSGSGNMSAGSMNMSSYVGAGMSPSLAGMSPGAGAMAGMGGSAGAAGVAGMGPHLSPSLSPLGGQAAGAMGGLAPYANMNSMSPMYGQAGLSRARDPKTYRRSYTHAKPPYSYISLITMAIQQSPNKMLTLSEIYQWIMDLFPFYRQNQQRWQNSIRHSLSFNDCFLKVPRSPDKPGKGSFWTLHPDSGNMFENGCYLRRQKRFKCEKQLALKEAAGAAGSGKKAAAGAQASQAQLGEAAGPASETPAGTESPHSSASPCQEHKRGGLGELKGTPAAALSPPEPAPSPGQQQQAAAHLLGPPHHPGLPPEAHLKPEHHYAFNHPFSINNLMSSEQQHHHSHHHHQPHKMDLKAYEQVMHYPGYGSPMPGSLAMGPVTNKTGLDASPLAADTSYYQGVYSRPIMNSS
Sequence of Heat shock factor protein 1 (Homo sapiens) (Q00613 whole entry, looked up): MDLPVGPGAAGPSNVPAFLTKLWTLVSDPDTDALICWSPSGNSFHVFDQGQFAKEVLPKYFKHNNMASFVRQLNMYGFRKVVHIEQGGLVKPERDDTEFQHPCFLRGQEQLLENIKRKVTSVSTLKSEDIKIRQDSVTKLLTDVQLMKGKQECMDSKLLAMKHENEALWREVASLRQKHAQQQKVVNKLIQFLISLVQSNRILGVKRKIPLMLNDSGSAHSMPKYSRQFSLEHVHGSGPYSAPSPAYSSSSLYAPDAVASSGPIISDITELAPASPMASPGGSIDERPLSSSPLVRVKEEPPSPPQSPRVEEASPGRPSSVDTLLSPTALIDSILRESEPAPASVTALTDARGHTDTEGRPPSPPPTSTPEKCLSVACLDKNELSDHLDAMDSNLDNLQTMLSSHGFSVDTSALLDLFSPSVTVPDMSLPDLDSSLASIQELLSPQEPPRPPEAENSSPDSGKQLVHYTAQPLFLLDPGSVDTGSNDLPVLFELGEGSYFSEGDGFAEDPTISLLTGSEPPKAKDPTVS
Sequence of Hypoxia-inducible factor 1-alpha (Homo sapiens) (Q16665 whole entry, looked up): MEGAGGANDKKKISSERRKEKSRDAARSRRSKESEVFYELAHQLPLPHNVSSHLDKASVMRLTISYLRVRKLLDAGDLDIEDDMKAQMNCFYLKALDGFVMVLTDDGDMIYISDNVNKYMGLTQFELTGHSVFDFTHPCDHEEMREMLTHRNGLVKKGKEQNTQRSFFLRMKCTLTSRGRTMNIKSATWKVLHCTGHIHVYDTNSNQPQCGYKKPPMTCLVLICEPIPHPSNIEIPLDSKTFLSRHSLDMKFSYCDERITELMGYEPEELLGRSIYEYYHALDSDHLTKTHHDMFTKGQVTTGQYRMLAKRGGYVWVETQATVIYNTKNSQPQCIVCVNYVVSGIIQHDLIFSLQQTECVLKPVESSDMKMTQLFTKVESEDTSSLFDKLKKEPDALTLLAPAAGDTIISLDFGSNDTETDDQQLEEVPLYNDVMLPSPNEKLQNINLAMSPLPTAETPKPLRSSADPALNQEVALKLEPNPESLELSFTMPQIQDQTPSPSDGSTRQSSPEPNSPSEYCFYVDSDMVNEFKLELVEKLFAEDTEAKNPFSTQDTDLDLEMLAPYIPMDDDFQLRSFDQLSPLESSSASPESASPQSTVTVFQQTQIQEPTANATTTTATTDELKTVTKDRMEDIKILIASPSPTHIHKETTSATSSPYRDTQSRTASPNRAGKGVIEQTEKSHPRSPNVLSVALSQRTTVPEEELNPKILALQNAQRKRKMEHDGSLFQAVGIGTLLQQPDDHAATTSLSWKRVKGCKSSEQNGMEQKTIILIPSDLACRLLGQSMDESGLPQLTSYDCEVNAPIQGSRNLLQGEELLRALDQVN
Sequence of Bile acid receptor (Homo sapiens) (Q96RI1 whole entry, looked up): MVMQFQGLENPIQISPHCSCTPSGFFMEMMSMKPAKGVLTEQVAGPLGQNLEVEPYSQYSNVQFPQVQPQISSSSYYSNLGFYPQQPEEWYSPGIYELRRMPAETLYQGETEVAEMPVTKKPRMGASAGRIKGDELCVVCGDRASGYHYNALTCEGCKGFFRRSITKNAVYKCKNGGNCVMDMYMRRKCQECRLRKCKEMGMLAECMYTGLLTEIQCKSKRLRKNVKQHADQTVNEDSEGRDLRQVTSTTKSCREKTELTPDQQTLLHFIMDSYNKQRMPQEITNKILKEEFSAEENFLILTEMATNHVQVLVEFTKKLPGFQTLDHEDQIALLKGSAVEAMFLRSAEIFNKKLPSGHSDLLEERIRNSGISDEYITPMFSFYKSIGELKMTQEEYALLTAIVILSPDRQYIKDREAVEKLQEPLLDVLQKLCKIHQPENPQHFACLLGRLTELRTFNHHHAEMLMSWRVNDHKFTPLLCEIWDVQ

For the compound `Cc1ccc(N=Nc2c(O)ccc3ccccc23)c(C)c1`, the outcome in [1], in assay [2], in [3], in assay [4], in assay [5] and in assay [6] was inactive. The result in assay [7], in assay [8], in assay [9], in assay [10], in assay [11] and in assay [12] was inactive. For the same compound, the outcome in assay [13], in assay [14], in assay [16], in assay [18] and in [19] was inactive. Further, the AC50 in assay [15] is 13.2 µM (active); in assay [17], 3.78 µM (active).
Take `Nc1ccn([C@@H]2O[C@H](CO)[C@@H](O)C2O)c(=O)n1` (some centres undefined): the outcome in assay [1], in assay [2], in assay [3], in assay [4], in assay [20] and in [5] was inactive. For the same compound, the call in assay [7], in assay [8], in assay [9], in assay [10], in assay [11] and in assay [12] was inactive. Further, the compound was called inactive in [13], in [14], in assay [15], in assay [16], in [17] and in assay [18]. Also, the result in assay [19] was inactive.
Consider `CN(Cc1cnc2nc(N)nc(N)c2n1)c1ccc(C(=O)N[C@@H](CCC(=O)O)C(=O)O)cc1`, for which the result in [1], in assay [2], in assay [3], in [4], in assay [20] and in assay [5] was inactive. For the same compound, the call in assay [6], in assay [7], in assay [8], in assay [10], in assay [12] and in assay [13] was inactive. The call in [14], in assay [16], in assay [17], in [18] and in assay [19] was inactive.
Consider `C=CC(=O)OCC(CO)(COCC(COC(=O)C=C)(COC(=O)C=C)COC(=O)C=C)COC(=O)C=C`, for which the AC50 in [1] was 2.52 µM (active); in [3] it was 3.04 µM (active); in [4] it was 16.2 µM (active); in assay [7], 3.66 µM (active); in assay [12] it was 1.29 µM (active); in [15], 2.92 µM (active). For the same compound, the half-maximal activity concentration (AC50) in [18] was 2.9 µM (active). The compound was classed as inactive in assay [2], in assay [5], in [6], in assay [8], in assay [9] and in assay [10]. The compound was classed as inactive in [11], in assay [13], in assay [14], in assay [16], in assay [17] and in assay [19].
